In PubChem BioAssay (NCATS):
A number with no mark means an inactive call. Entries that show only a call come without a potency. Calls of active or inactive are those of the source. Calls come from the whole dose curve; as a rule, active = well fitted activation curve with a large enough effect; inconclusive = small, poorly fitted or top-dose-only effect; inactive = no such curve, though single readings can be large or run the other way.

molecular target: Cytochrome P450 3A4 (Homo sapiens) (UniProt P08684); assay: qHTS Assay for Activators of Cytochrome P450 3A4 (AID 885); conditions: recombinant CYP3A4, Luciferin-PPXE luminescence, 60 min; series mostly up to 57.1 µM; note: nearly all actives have a fitted effect of over 65% in size
Sequence (P08684 whole entry, looked up): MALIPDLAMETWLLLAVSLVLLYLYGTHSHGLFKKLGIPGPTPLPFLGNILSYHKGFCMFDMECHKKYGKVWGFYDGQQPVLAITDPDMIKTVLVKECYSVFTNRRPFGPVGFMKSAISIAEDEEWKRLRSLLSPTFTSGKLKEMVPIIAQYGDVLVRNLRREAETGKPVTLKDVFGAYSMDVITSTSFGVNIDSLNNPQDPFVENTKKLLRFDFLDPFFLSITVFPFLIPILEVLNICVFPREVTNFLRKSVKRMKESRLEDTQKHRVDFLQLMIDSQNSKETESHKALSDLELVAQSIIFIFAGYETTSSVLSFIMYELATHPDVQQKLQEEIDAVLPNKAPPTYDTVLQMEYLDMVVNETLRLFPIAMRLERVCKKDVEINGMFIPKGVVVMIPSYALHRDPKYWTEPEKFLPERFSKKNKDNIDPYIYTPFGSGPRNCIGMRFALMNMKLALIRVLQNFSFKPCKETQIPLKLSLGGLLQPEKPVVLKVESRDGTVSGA
Procedure: NIH Molecular Libraries Screening Centers Network [MLSCN]
NIH Chemical Genomics Center [NCGC]
The P450 gene superfamily is involved in the metabolism and clearance of xenobiotics. This assay used human CYP3A4 to measure the dealkylation of luciferin-6' phenylpiperazinylyl (Luciferin-PPXE; […]) to luciferin. The luciferin is then measured by luminescence after the addition of a luciferase detection reagent. Luciferin-PPXE concentration in the assay was equal to its KM for CYP3A4. Inhibitors and some substrates limit the production of luciferin, and decrease measured luminescence; activators increase the production of luciferin and luminescence.
NCGC Assay Protocol Summary:
Two uL of enzyme and substrate mix (final concentrations: 20nM CYP3A4, 25uM Luciferin-PPXE, 200mM KPO4) were dispensed into a white, solid bottom 1536-well microtiter plate. 23nL of compound was transferred by a pin tool. The plate was incubated at RT for 10 min. Two uL of an NADPH regeneration solution (Promega supplied reagent) was dispensed and the reaction was allowed to continue for 60 min at RT. Then the reaction was stopped by reconstituted luciferin detection buffer. After another 20 min of incubation the plate was read on the ViewLux (Perkin Elmer) at 60 sec exposure and 2x2 binning. This protocol was carried out with Promega-Glo reagents and further information can be found at http://www.promega.com/tbs/tb325/tb325.pdf. Data were normalized to the to AC100 inhibition (57 uM ketoconazole).
Keywords: P450, CYP2D6, Luciferase, MLSMR, MLSCN, NIH Roadmap, qHTS, NCGC
Potency is the fitted concentration of half-maximal effect.

Structure (SMILES) | Potency | activity change, positive = activation
C[N+]1(C)C2CC(OC(=O)C(CO)c3ccccc3)CC1[C@@H]1O[C@H]21 (stereo not given in full) | inactive | –
CC(=O)O[C@H]1CC[C@@]2(C)[C@@H](CC[C@H]3[C@H]2CC(=O)[C@]2(C)[C@@H]3C[C@@H](N3CC3)[C@H]2C(C)=O)C1 | 3.98 µM (active) | –
COC(=O)Nc1cccc(OC(=O)Nc2cccc(C)c2)c1 | inactive | –
N[C@H](Cc1ccc2oc3cc(=O)c4ccccc4c-3nc2c1)C(=O)O | – | -32.5% [at 11.4 µM]
Cc1ccc(N)c(N)c1 | inactive | –
Cc1cc(N=Nc2ccccc2C)ccc1N | inactive | –
Nc1ccc(-c2ccc(N)c(Cl)c2)cc1Cl | inactive | –
Cc1ccc(OP(=O)(Oc2ccc(C)cc2)Oc2ccc(C)cc2)cc1 | inactive | –
NCCSC(c1ccccc1)c1ccccc1 | – | -39.5% [at 11.4 µM]
Nc1ccc(Oc2ccc(N)cc2)cc1 | inactive | –
CC[C@@](O)(C(=O)O)c1cc2n(c(=O)c1CO)Cc1cc3ccccc3nc1-2 | – | -36.6% [at 11.4 µM]
Nc1c(Br)cc([N+](=O)[O-])cc1[N+](=O)[O-] | inactive | –
CCNC(C)(C)[C@@H](SS)c1ccc(Br)cc1 | – | -31.2% [at 11.4 µM]
C[C@@H](O)CN(CCN(C[C@@H](C)O)C[C@@H](C)O)C[C@@H](C)O.O=[N+]([O-])O.[Cu] | – | -36.8% [at 11.4 µM]
O=C(C[C@H](c1ccccc1)c1c(O)c2ccccc2oc1=O)c1ccccc1 | – | -30.1% [at 11.4 µM]
C[n+]1c(/C=C\c2ccc(O)c3ncccc23)[se]c2ccccc21 | – | -31.7% [at 11.4 µM]
CC(=O)NNc1ccccc1 | inactive | –
C[N+]1(C)CCc2cc3c(cc2[C@@H]1[C@@H]1OC(=O)c2c1ccc1c2OCO1)OCO3 | inactive | –
CCOP(=S)(OCC)SCCSCC | inactive | –
C=CCc1cc(OC)c2c(c1)OCO2 | inactive | –

Structure (SMILES) | Potency | activity change, positive = activation
CO[C@@H]1CC=C2CCN3CCC4=C(CC(=O)OC4)[C@]23C1 | inactive | –
c1cncc(CNc2cc(-c3ccc4c(c3)OCO4)ncn2)c1 | inactive | –
C[C@H](CN(C)C)C(C#N)(c1ccccc1)c1ccccc1 | – | -41.5% [at 11.4 µM]
Oc1ccc(Cl)c(Cl)c1Cl | inactive | –
CN(C)c1ncc2nc(-c3ccc(F)cc3)c(=O)n(Cc3cccs3)c2n1 | inactive | –
Cc1cc(-c2cc(C)c(N)c(C)c2)cc(C)c1N | inactive | –
CSC([N-]/N=C/c1cccc(C)n1)=[S]=[Cu].CS[C@H]([S-])[N-]/N=C/c1cccc(C)n1 | – | -73.3% [at 11.4 µM]
Oc1ccc2c3c1O[C@@H]1c4[nH]c5c(c4C[C@@]4(O)[C@@H](C2)N(CC2CC2)CC[C@]314)C[C@]1(O)[C@@H]2Cc3ccc(O)c4c3[C@@]1(CCN2CC1CC1)[C@H]5O4 | inactive | –
C[C@H](CC(C#N)(c1ccccc1)c1ccccc1)N1CCCCC1 | – | -53% [at 11.4 µM]
S=c1[nH]c2ccccc2[nH]1 | inactive | –
CCOP(=S)(OCC)Oc1nc(Cl)c(Cl)cc1Cl | inactive | –
CC(C)(C)C(O)(CCc1ccc(Cl)cc1)Cn1cncn1 (stereo not given) | inactive | –
Cc1ccc(N)cc1Cl | inactive | –
COc1cc2c(cc1OC)[C@]13CC[N@+]4(C)CC5=CCO[C@H]6CC(=O)N2[C@@H]1[C@@H]6[C@@H]5C[C@]34O | – | -28.5% [at 11.4 µM]
NC[C@H](O)c1cc(O)c(O)cc1F | inactive | –
Nc1ccc(Cc2ccc(N)c(Cl)c2)cc1Cl | inactive | –
O=C(c1ccccc1)[C@H]1[C@H](c2ccccc2[N+](=O)[O-])N1C1CCCCC1 (stereo not given in full) | – | -50.5% [at 11.4 µM]
Cc1ccc(OP(=O)(Oc2ccc(C)cc2)N2C=Cc3ccccc3[C@H]2C#N)cc1 | – | -91.2% [at 11.4 µM]
Nc1ccc2ccccc2c1 | inactive | –
Oc1cc(Cl)c(Cl)c(Cl)c1Cl | inactive | –
